In PubChem BioAssay (NCATS):
“And” between values parts separate entries of the source, which are not always exact repeats. Equal values may be shown once. Inconclusive results are not listed. The source holds several records for some structures; these can differ, active in one and inactive in another. The source made the active and inactive calls. Calls come from the whole dose curve; as a rule, active = well fitted activation curve with a large enough effect; inconclusive = small, poorly fitted or top-dose-only effect; inactive = no such curve, though single readings can be large or run the other way.

Biological target: Cellular tumor antigen p53 (Homo sapiens) (UniProt P04637)
Experiment: Primary qHTS for small molecule compounds that upregulate eGFP-tagged delta133p53alpha (in N-terminal) cells. (AID 2060322); note: nearly all actives have a fitted effect of over 75% in size;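 for activation: cells pre-induced with doxycycline then dosed without doxycycline; series mostly up to about 56 µM; 0% = DMSO vehicle and 100% = reference activator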
Settings: NCI-H358 eGFP-delta133p53alpha fluorescence, 24 h; activation: stronger effect = higher value
Source text: Assay Development and Screening Technology
National Center for Advancing Translational Sciences (NCATS),
National Institute of Health (NIH), Rockville, Maryland
Cellular senescence (CS) is one of the hallmarks of aging and age-related diseases. Senescent cells are characterized by an irreversible growth arrest, an increase in senescence-associated beta-galactosidase (SA-beta-gal) activity and p16INK4a expression, an activation of the DNA damage response pathways, and the emergence of a senescence-associated secretory phenotype (SASP).
Delta133p53alpha, a human/primate-specific p53 protein isoform, delays or inhibits the induction of CS and SASP in various types of human cells, including progeria-derived fibroblasts, primary normal astrocytes, and CD8+ T lymphocytes. Induction of delta133p53alpha with small molecule compounds may provide therapeutic opportunities for inhibition of senescence/SASP-associated pathologies in progeria syndromes, astrocyte-mediated neuroprotection in neurodegenerative diseases, and possibly prevention and treatment of a wider range of senescence- and aging-associated diseases.
Here we report the development and validation of a cell-based quantitative high throughput screening (qHTS) assay in 1,536-well format. This qHTS assay uses the NCI-H358 cell line with doxycycline-inducible expression of enhanced green fluorescent protein (eGFP)-tagged delta133p53alpha, which allows efficient and highly quantitative measurement of the protein levels.
PROTOCOL TABLE (as described by Inglese J, Shamu CE and Guy RK. 2007)
SEQUENCE No. (e.g., 1, 2, 3, etc.); […] (e.g., Cells, Incubation, Reagent, etc.); VALUE; DESCRIPTION.
1; Cells; 4uL; 800 doxycycline treated cells / well in doxycycline-free media, 1536-well black, clear-bottom low base Aurora microplates.
2; Compounds; 23 nL; Kalypsis pin tool (Wako) equipped with 1536-well pin heads, 5-azacytidine positive control.
3; Incubation; 24 hr; 37C, 5% CO2; 95% relative humidity.
4; Aspiration; 1x; BioTek EL406 washer dispenser (Agilent).
5; Fixing; 3.5% paraformaldehyde, BioTek EL406 washer dispenser (Agilent).
6; Washing; 1x PBS; BioTek EL406 washer dispenser (Agilent).
7; Nuclei staining; 1:1000 dilution of Hoechst 33342 (Thermofisher), BioTek EL406 washer dispenser (Agilent).
8; Incubation; 20 min; in the dark at room temperature.
9; Washing; 2x, 1x PBS (ThermoFisher), BioTek EL406 washer dispenser (Agilent).
10; Reagent; 10 uL; 1x PBS per well, sealed with clear adhesive tape.
NOTES (numbers refer to sequence numbers above).
1. NCI-H358 cells expressing eGFP-tagged delta133p53alpha were grown in T75 culture flasks and treated with doxycycline for 24h, at 10 ng/ml for eGFP-D133p53a cells (N-terminal cell) and 100 ng/ml for D133p53a-eGFP cells (C-terminal cells). Cells were trypsinized, counted using a Counted 3 Automated Cell Counter (Thermo Fisher), and diluted to a concentration of 200,000 cells/ml. A Multidrop Combi Reagent Dispenser (ThermoFisher) was used to dispense 800 cells/well in […] of doxycycline-free media, into 1536-well black/clear bottom low base plates (AuroraMicroplates).
2. After plating cells, 23 nl of compound library, DMSO vehicle control or positive control (5-azacytidine) were transferred by Pin Tool (Wako). The plate map layout was the same for each plate: (column 1) non-doxycycline treated cells + DMSO vehicle control; (column 2) doxycycline treated cells + DMSO vehicle control baseline; (column 3) doxycycline treated cells + positive control 57.5 uM final concentration 5-azacytidine; (column 4) doxycycline treated cells + serial dilution of 5-azacytidine, 16-point 1:2 titration spanning 1.8 nM to […] final concentration; (columns 5-48) doxycycline treated cells + titration of library compounds.
3. Cells were incubated at 37 °C, 5 % CO2, 95% RH with breathable metal lid for 24h.
4-10. […] After two washes, 10 ul of 1X PBS (Thermo Fisher) was dispensed to each well. Clear adhesive plate seals (VWR) were applied and plates stored at 4 °C.
11. […]
Potency is the fitted concentration of half-maximal effect.

Sequence of Cellular tumor antigen p53 (Homo sapiens) (P04637 whole entry, looked up): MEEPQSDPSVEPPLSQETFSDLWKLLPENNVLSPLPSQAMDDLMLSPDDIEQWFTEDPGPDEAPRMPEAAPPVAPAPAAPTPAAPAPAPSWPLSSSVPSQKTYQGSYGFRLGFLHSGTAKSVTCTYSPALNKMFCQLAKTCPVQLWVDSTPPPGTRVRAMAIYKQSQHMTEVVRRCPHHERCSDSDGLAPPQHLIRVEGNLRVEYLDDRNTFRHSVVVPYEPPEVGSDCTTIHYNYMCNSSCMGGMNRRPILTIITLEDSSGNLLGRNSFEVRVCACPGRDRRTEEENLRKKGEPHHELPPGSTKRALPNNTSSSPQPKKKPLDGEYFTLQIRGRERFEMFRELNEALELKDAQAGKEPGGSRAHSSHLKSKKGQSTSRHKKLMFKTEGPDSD

Compound	activation	Potency
NC(=O)c1nnn(Cc2cc(Cl)c(C(=O)c3ccc(Cl)cc3)c(Cl)c2)c1N	-8.58% (inactive)	–
COc1ccc(O)cc1	1.69% (inactive)	–
OCC1OC(Oc2cc(O)cc(/C=C/c3ccc(OC4OC(CO)C(O)C(O)C4O)cc3O)c2)C(O)C(O)C1O (stereo not given)	-9.16% (inactive)	–
CCOC(=O)CCNc1cc(N2CCc3ccccc3CC2)nc(-c2cccnc2)n1	7% (inactive)	–
Nc1[nH]c(=O)ncc1F	10.9% (inactive) and -17.3% (inactive)	–
CCNC(=O)NCCCOc1cccc(CN2CCCCC2)c1	15% (inactive)	–
COc1cc2nccc(Oc3ccc(NC(=O)C4(C(=O)Nc5ccc(F)cc5)CC4)cc3)c2cc1OC	11.6% (inactive)	38.5 µM (active)
COc1cc(C(=O)OCCCN2CCCN(CCCOC(=O)c3cc(OC)c(OC)c(OC)c3)CC2)cc(OC)c1OC	-3.95% (inactive) and -82% (inactive)	–
CNC(=O)c1ccc(C)c(-n2c(C)cc(OCc3ccc(F)cc3F)c(Br)c2=O)c1	30.3% (inactive) and -12.5% (inactive)	–
OC[C@H]1O[C@@H](OCc2ccccc2)[C@H](O[C@@H]2OC[C@@H](O)[C@H](O)[C@H]2O)[C@@H](O)[C@@H]1O	-14.3% (inactive)	–
O=C1CSC(=O)N1C(CCc1ccncc1)COc1ccc(-c2cccc([N+](=O)[O-])c2)cc1 (stereo not given)	-7.57% (inactive)	–
CCC(C)CC(=O)OC1C(=O)C(CO)=CC(O)C1C(C)C (stereo not given)	–	23.9 µM (active)
NS(=O)(=O)c1ccc(N2CCN(CC[C@@H]3OCCc4ccccc43)CC2)cc1	16.7% (inactive)	–
O=C1CC2(CCCC2)CC(=O)N1	-7.34% (inactive)	–
COCCc1ccc(OCC2CO2)cc1 (stereo not given)	7.53% (inactive)	–
C[C@H]1[C@H](O)O[C@@H]2O[C@@]3(C)CC[C@@H]4[C@H](C)CC[C@@H]1[C@@]24OO3	–	21.7 µM (active)
CC[C@H](C)n1cc(C)c2c(C(=O)NCc3c(C)cc(C)[nH]c3=O)cc(-c3ccc(N4CCNCC4)nc3)cc21	-13% (inactive)	–
C[C@@H]1O[C@@H](O[C@H]2[C@H](OC(=O)[C@]34CCC(C)(C)C[C@H]3C3=CCC5[C@@]6(C)CC[C@H](O[C@@H]7O[C@H](CO[C@@H]8OC[C@H](O)[C@H](O)[C@H]8O)[C@@H](O)[C@H](O)[C@H]7O)C(C)(C)C6CC[C@@]5(C)[C@]3(C)C[C@H]4O)OC[C@@H](O)[C@@H]2O)[C@H](O)[C@H](O)[C@H]1O[C@@H]1OC[C@H](O)[C@H](O[C@@H]2OC[C@@H](O)[C@H](O)[C@H]2O)[C@H]1O (stereo not given in full)	3.82% (inactive)	–
CNC(=O)c1cc(Oc2ccc(NC(=O)Nc3ccc(Cl)c(C(F)(F)F)c3)c(F)c2)ccn1	8.41% (inactive)	–

Compound	activation	Potency
COc1ccc(S(=O)(=O)N2CCC[C@H]2C(=O)Nc2cc(C)cc(C)c2)cc1	-17.2% (inactive)	–
CCN1/C(=C/C=C/c2sc3ccccc3[n+]2CC)Sc2ccccc21	–	16.9 µM (active)
CNC(=S)NS(=O)(=O)c1cc(CCNC(=O)c2cc(Cl)ccc2OC)ccc1OC	-6.68% (inactive)	–
CCCc1ccc(OCC(=O)N(Cc2nc(-c3cccnc3)no2)C(C)C)cc1	-11.5% (inactive)	–
CC(C)c1cc(-c2ccc(F)c3ccccc23)nc(N)n1	-13.4% (inactive)	–
C/C=C/C=C/C1=C2C(=O)C3(C)C4C(C(=O)CC(O)/C=C/C)=C(O1)C1(C)C2C2(C)OC1(O)C4(C)OC23O (stereo not given)	-2.68% (inactive)	–
O=C(/C=C/c1ccc(O)c(O)c1)O[C@@H]1C[C@@](OC(=O)/C=C/c2ccc(O)c(O)c2)(C(=O)O)C[C@@H](O)[C@@H]1O	11.9% (inactive)	–
Nc1ccc(S(=O)(=O)NCc2ccccc2)cc1	-10% (inactive)	–
COC(=O)c1cc(OC)cc(OC)c1C(=O)c1c(OC)cc2c(c1O)C1CCCC(C)(O2)O1 (stereo not given)	14.5% (inactive)	–
CC1(C)S[C@@H]2[C@H](NC(=O)[C@H](N)c3ccc(O)cc3)C(=O)N2[C@H]1C(=O)O	-5% (inactive)	–
CC(C)NCC(O)COc1ccc(CC(N)=O)cc1 (stereo not given)	-17.7% (inactive)	–
C=C(C(=O)OC)C1C(O)CC2(C)C(O)CCC(=O)C2C1O (stereo not given)	-15.3% (inactive)	–
N#C/C(=C\c1ccc(O)c(O)c1)C(=O)c1ccc(O)c(O)c1	-3.67% (inactive)	–
CCC(=O)c1c(O)cc(O)cc1O	-1.67% (inactive)	–
CC1=C(CC(=O)O)c2cc(F)ccc2C1=Cc1ccc(S(C)=O)cc1 (stereo not given)	-21.9% (inactive)	–
CC(COc1ccccc1)NC(C)C(O)c1ccc(O)cc1 (stereo not given)	18.6% (inactive)	–
O=C(Nc1ccc(Cl)c(Cl)c1)C1CC1	-7.53% (inactive)	–
Cn1c(=O)c(-c2c(Cl)cccc2Cl)cc2cnc(Nc3cccc(C(=O)O)c3)nc21	29.6% (inactive)	12 µM (active)
CCN(CC)CCCCNc1ncc2c(n1)N(C)C(=O)N(c1c(Cl)c(OC)cc(OC)c1Cl)C2	-7.31% (inactive)	–
